The supplement of paper PMC6555819

system: FXR:RXRa (NR concentration 270 nM, RXRa partner concentration 90 nM); assay: PBM binding z-score (relative to random genomic background probes); higher = stronger binding; sequences stand for … in GC…GCGATTGACAGCGTAGAATGAAGG
Outline: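 Custom Agilent 4×180K protein-binding microarrays carried double-stranded probes, each with a 34-nt variable region. These regions held direct-repeat seeds, single-nucleotide variants, half-site ablations and random human genomic background sequences. Ligand-free nuclear receptor dimers were incubated on the arrays for 1 h, antibodies against each partner (one per run) detected binding, and scanned fluorescence was regression-normalized. Binding z-scores take the random background probes as reference.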

Sequence	PBM binding z-score
CATACAGGGTCAGCAAGGCCAGAGTAGGGACGGC	4.73
CCTACTGGGCCAAAAAAGTCATTGATGCCGATAA	-0.316
CCAGACAGGTGGAAGGTAACTCAGTCTGGTACGC	-0.299
GCTAGTTGGTCAGTAAAGGGTCACACACCGGTCG	2.1
TCTTGTAGCTCAAGCAGGTTAAGAAAGCCTGAGT	-0.423
ACTAGCAGGCCAAGGGTCACTAAAGATTAGTCCG	2.25
CCGACTGGGGCCAGGTTACCATAACGCACAGCCA	0.0157
ATATGTAGGTTATCGGGTCATTCAATTTGCGCAT	3.06
CCTTTCGGGTCACTCCAGGTTATAGCATCGGAGT	4.95
ACAGACAGGTGAGTGAAGGTAACTCCGCTGGACG	0.216
TGTCAAAGTTCAACGGTAACGTAAGTATCCACAC	6.73
ATCTGTAGGTTAAGGGTCATTCAGGTTGGTTCGC	5.22
GGAAGGAGGGCAAAGTTGATAGCATCTGTCGACG	1.43
CGTCGAAGTTCAAGGTAACGTAACAGAAAGCAGC	2.59
AGTCAAAGTTCATCCAGGTAACGTAAGATATGCT	6.4
TAGCCTAGGTCATGGGCGAGTATACCACGCGAAC	4.42
CCAGACAGGTGAGAAGGTAACTAAGCCTCGATTA	-0.00461
CATACAGGGTCAGCTACGCCAGAGTAGGGACGGC	4.39
CATACAGGGTCAGCGAGGCCAGAGTAGGGACGGC	5.13
AATACAGGGTCATCGCAGGCCAGAGTACGCACAG	7.15
TCATATAGGAAATACAGGTGAAAGTCGGCATCTA	1.36
TTACCAAGGTGGGCTGAGGTCGTTGATCCAACTC	1.56
